According to PubChem BioAssay AID652256 (National Center for Advancing Translational Sciences (NCATS), 2013):
The other results are listed elsewhere or left out. The source made the active and inactive calls.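 Rule for the calls: active = a half-inhibiting concentration could be measured and was below 100 µM; inactive = the rest.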

System: Thioredoxin reductase 1 (TXNRD1), rat
Assay: qHTS Assay for Inhibitors of Mammalian Selenoprotein Thioredoxin Reductase 1 (TrxR1): DTNB Assay
Settings: purified TrxR1, DTNB reduction, A412
From the text: The selenoprotein thioredoxin reductase (TrxR; EC 1.8.1.9) is a FAD containing homodimeric pyridine nucleotide-disulfide oxidoreductase with many cellular roles. Together with NADPH and its prime substrate thioredoxin (Trx), the enzyme forms the core of the Trx system. The mammalian Trx system exerts a wide spectrum of functions including redox regulation, antioxidant defense, regulation of transcription factors as well as support of cell growth and replication. Many of these functions involve the reduction of Trx, which may subsequently reduce a number of different substrates including ribonucleotide reductase, peroxiredoxins or NFkB. Mammalian TrxR itself also has a broad substrate specificity, reducing both protein and non-protein substrates, including low molecular weight compounds such as dehydroascorbate, lipoic acid, ubiquinone, and juglone. In addition, several drugs in clinical use for anticancer treatment are indeed known to target TrxR1. This orthogonal DTNB assay seeks to further characterize cherry picks. NIH Molecular Libraries Probe Production Network [MLPCN] NIH Chemical Genomics Center [NCGC] MLPCN Grant: MH090846 Assay Provider: Elias Arner, Karolinska Institute
15 nM TrxR1 is reduced by 250 microM NADPH in TE buffer [50 mM Tris-HCl (pH 7.5), 2 mM EDTA] in a 96-well microtiter plate. Compounds are then added and incubated for 30 min at 30 degrees C. During compound incubation, NADPH consumption is followed by the decrease in absorbance at 340 nm using a VersaMax microplate reader (Molecular Devices) to determine substrate potential of the compound. DTNB is subsequently added to a final concentration of 2.5 mM, and the formation of TNB- is followed at 412 nm at 30 degrees C to assess inhibitory activity of the compound.

Potency, active:
Cc1ccccc1-c1nc(CS(=O)(=O)CC(=O)N2CCc3ccccc3C2)c(C)o1 0.292 µM
CC1CCN(C(=O)c2ccc(S(=O)(=O)Cc3cc(F)ccc3F)c([N+](=O)[O-])c2)CC1 0.317 µM
O=C(/C=C/c1ccco1)Nc1cccc(-c2nc3ccccc3[nH]2)c1 10.3 µM
